The source of these data is PubChem BioAssay (NCATS).

Values without a mark were called inactive. Inconclusive results are not listed. Active and inactive are the calls of the source. Unless noted, calls follow the shape of the dose curve; as a rule, active = well fitted curve in the direction sought with a large enough effect; inconclusive = small, poorly fitted or top-dose-only effect, or another doubt; inactive = no such curve, though single readings can be large; an effect the other way counts as inactive or inconclusive.

Assay [1] has as its target Cytochrome P450 1A2 (Homo sapiens) (UniProt P05177). In words: p450-cyp1a2 (AID 410; calls by dose curve; also: potency is read from the fitted curve at half-maximal effect). An outline of the steps:
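Luminescent readout of luciferin formed from Luciferin-ME by human CYP1A2; data normalized against complete inhibition by 57 uM furafylline. Enzyme 20nM, substrate 100uM at Km, 100mM KPO4 buffer, 60 min reaction at room temperature.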

For assay [2], the target named is Mitogen-activated protein kinase 10 (Mus musculus) (UniProt Q61831). In words: JNK3 AlphaScreen Assay (AID 530; active = well fitted curve in either direction with a large enough effect, not every such curve was filed as active;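 also: kinase came from lysate of stimulated human HepG2 cells; signal reports phosphorylation of biotinylated GST-cJun 1-79 at Ser73 with 10 µM ATP; series mostly up to about 57 µM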). An outline of the steps: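 Inhibitors reduce antibody binding to phosphorylated biotin-cJun, lowering AlphaScreen luminescence. Lysates from HepG2 cells pre-activated by IL-1beta plus TNF-alpha supplied JNK3; compounds were titrated.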
The target of assay [3] is 3',5'-cyclic-AMP phosphodiesterase 4B (Homo sapiens) (UniProt Q07343). Description: qHTS Assay for Inhibitors of PDE-IV (AID 607; active = well fitted activation curve with a large enough effect in the main read-out, with a control signal flat, not every such curve was filed as active). An outline of the steps: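 The readout is membrane depolarisation from a cAMP-sensing CNG channel, detected with a potential dye at ex 535/em 590. Cells were HEK293-derived (endogenous PDE-IV) at 1000 cells/well, titrated up to 22.9 uM final.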
Background: qHTS replaces the single test concentration by a dilution series.

Assay [4] addresses Cytochrome P450 3A4 (Homo sapiens) (UniProt P08684). In words: qHTS Assay for Inhibitors and Substrates of Cytochrome P450 3A4 (AID 884). Also: nearly all actives have a fitted effect of over 50% in size. Also: potency is read from the fitted curve at half-maximal effect. An outline of the steps: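 20 nM human CYP3A4 with 25 uM Luciferin-PPXE (at KM) in 200 mM KPO4, preincubated 10 min with compound; NADPH regeneration started a 60 min RT reaction. Luciferin detected by luminescence, normalized to 57 uM ketoconazole as full inhibition.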

The target in assay [5] is Glucocorticoid receptor (Homo sapiens) (UniProt P04150). In words: GR-EFC Redistribution (AID 451; calls by dose curve; also: potency is read from the fitted curve at half-maximal effect). Particulars: CHO-K1 GR-EFC translocation, beta-gal luminescence, 2 h. An outline of the steps: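 CHO-K1 cells stably expressing nuclear-localized β-gal enzyme acceptor and GR fused C-terminally to the enzyme donor fragment; ligand-driven nuclear translocation restores β-gal by complementation. Compounds titrated up to 46 uM final, 2 h at 37 °C; luminescence read.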

In assay [6] the target is Cytochrome P450 2D6 (Homo sapiens) (UniProt P10635). In words: qHTS Assay for Inhibitors and Substrates of Cytochrome P450 2D6 (AID 891). Also: nearly all actives have a fitted effect of over 60% in size. Also: potency is read from the fitted curve at half-maximal effect. An outline of the steps:
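Human CYP2D6 (5 nM) with 30 uM Luciferin-ME EGE (at Km) in 100 mM KPO4, compound preincubated 10 min, then NADPH regeneration system for 60 min at room temperature. Luciferin read by luminescence; normalized to 1.43 uM quinidine.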

Assay [7] addresses Cytochrome P450 2C9 (Homo sapiens) (UniProt P11712). In words: qHTS Assay for Inhibitors and Substrates of Cytochrome P450 2C9 (AID 883). Also: nearly all actives have a fitted effect of over 60% in size. Also: potency is read from the fitted curve at half-maximal effect. An outline of the steps: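 CYP2C9 deoxyluciferin hydroxylation, 37C, 60 min with NADPH regeneration; 10nM enzyme, 100uM Luciferin-H (KM). Glo detection reagent stopped reaction; luminescence normalized to sulphaphenazole (57uM) full inhibition.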

Assay [8] addresses Cytochrome P450 2C19 (Homo sapiens) (UniProt P33261). Description: qHTS Assay for Inhibitors and Substrates of Cytochrome P450 2C19 (AID 899). Also: nearly all actives have a fitted effect of over 60% in size. An outline of the steps: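 In 50mM KPO4, the reaction held 5nM enzyme and KM-level (10uM) Luciferin-H EGE; it ran 60 min at 37C after NADPH regeneration and a 10 min compound preincubation. Luminescence values were scaled to 57uM ketoconazole as complete inhibition.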

Assay [9] concerns the target Glucocorticoid receptor (Homo sapiens) (UniProt P04150). In words: GR-GFP Redistribution (AID 450;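 active = compounds whose dose series gives a full or clear partial fitted curve of increased nuclear translocation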; also: potency is read from the fitted curve at half-maximal effect). Particulars: U2OS GR-GFP nuclear translocation, laser cytometry, 2 h.
The target in assay [10] is Cytochrome P450 3A4 (Homo sapiens) (UniProt P08684). In words: qHTS Assay for Activators of Cytochrome P450 3A4 (AID 885). Also: nearly all actives have a fitted effect of over 65% in size. An outline of the steps: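 Steps: enzyme/substrate mix dispensed; compound added, 10 min RT; NADPH regeneration solution added, 60 min RT; luciferin detection buffer stops reaction; 20 min later luminescence measured.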
The target of assay [11] is Ubiquitin carboxyl-terminal hydrolase 1 (Homo sapiens) (UniProt O94782). In words: Inhibitors of USP1/UAF1: Pilot qHTS (AID 504865).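 Also: rhodamine fluorescence freed from ubiquitin-rhodamine substrate followed over time; top concentration of the series differs between compounds; nearly all actives have a fitted effect of over 35% in size.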 An outline of the steps: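 Deubiquitinase activity followed as kinetic rhodamine fluorescence release from 150 nM Ub-Rho. 1 nM USP1/UAF1 with compound, after 15 min room-temperature preincubation, in HEPES pH 7.8 buffer containing TCEP, EDTA, BSA and Tween-20.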

Assay [12] deals with DNA dC->dU-editing enzyme APOBEC-3G (Homo sapiens) (UniProt Q9HC16). Description: qHTS for inhibitors of Vif-A3G interactions: Validation (AID 588379). An outline of the steps:
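HeLa cells stably expressing Vif and A3G-eYFP, 700 cells/well, incubated overnight at 37 deg C, then exposed to compound overnight at 37 deg C. Inhibition of Vif-mediated degradation read as increased yellow fluorescence (Ex 488/Em 500-530) by laser-scanning cytometry.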

Assay [13] is described as follows: Confirmation and Secondary Assay for Modulators of Hemoglobin Beta Chain Splicing at IVS2 654 locus (AID 910).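 Also: per-well total GFP intensity by laser scanning cytometry after 2-day treatment.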 An outline of the steps:
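HeLa cells stably carrying EGFP interrupted by mutant beta-globin IVS2-654 intron (CMV-driven) were treated with compound for 2 days at 37C; corrected splicing was scored as total peak GFP intensity per well (488 nm excitation, 500-520 nm emission).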

Assay [14] in a line: Confirmation and Secondary Assay for Modulators of Hemoglobin Beta Chain Splicing at IVS2 705 locus (AID 930).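 Also: HeLa cells stably expressing the EGFP-705 splicing reporter; series mostly up to about 46 µM.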 An outline of the steps:
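HeLa cells stably carrying EGFP interrupted by mutant beta-globin IVS2-705 intron (CMV-driven) were seeded at 500 cells/well, treated next day with compound for 2 days at 37C; corrected splicing restores EGFP, read as total peak GFP intensity per well.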

Chain of Cytochrome P450 2C19 (Homo sapiens) (P33261 whole entry, looked up): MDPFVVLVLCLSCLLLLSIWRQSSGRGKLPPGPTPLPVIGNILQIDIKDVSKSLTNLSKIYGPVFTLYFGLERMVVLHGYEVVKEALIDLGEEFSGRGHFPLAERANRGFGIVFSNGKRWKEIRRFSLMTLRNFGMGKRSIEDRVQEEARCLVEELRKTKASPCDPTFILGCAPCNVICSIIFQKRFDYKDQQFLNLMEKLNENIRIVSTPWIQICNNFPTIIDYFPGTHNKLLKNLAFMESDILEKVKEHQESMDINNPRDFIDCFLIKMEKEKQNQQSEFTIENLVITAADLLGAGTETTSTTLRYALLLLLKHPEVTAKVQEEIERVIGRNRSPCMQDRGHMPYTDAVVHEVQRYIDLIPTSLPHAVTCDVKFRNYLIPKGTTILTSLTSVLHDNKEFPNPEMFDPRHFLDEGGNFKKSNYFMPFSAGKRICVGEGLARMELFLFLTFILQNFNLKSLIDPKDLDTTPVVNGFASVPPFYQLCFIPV
Chain of Glucocorticoid receptor (Homo sapiens) (P04150 whole entry, looked up, the tested form may be a part): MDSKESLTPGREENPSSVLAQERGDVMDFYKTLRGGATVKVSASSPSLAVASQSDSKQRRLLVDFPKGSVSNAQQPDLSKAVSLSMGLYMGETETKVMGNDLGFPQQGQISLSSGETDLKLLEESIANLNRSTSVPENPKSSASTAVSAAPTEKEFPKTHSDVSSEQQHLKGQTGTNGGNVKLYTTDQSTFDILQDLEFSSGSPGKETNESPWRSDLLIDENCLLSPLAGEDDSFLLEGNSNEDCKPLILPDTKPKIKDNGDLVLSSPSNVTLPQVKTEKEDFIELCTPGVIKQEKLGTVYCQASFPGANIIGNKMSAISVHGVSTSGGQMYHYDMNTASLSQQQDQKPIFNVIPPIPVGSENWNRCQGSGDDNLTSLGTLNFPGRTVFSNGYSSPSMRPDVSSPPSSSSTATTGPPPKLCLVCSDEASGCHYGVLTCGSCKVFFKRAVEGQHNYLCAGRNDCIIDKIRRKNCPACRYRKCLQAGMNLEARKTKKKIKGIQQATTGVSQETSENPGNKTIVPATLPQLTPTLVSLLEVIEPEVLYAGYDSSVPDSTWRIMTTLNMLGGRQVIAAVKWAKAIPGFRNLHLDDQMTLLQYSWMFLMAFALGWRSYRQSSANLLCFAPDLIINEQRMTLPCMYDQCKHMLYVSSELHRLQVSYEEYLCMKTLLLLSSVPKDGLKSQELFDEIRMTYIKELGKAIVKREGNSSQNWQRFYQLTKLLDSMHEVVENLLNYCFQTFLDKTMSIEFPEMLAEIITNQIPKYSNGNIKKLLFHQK
Chain of Cytochrome P450 3A4 (Homo sapiens) (P08684 whole entry, looked up): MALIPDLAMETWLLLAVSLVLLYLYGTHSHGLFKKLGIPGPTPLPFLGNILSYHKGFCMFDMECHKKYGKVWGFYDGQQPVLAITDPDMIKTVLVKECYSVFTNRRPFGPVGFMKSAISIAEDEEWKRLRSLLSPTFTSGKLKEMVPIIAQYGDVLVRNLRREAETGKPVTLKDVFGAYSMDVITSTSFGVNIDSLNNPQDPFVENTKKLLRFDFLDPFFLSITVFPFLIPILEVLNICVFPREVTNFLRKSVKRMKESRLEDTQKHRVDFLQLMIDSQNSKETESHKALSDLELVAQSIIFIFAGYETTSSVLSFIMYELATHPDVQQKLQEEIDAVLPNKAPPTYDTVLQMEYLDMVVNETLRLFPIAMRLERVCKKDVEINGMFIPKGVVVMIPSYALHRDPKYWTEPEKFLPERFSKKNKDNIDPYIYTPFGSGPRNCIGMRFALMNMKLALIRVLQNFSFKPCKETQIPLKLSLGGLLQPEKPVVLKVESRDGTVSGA
Chain of Cytochrome P450 2D6 (Homo sapiens) (P10635 whole entry, looked up): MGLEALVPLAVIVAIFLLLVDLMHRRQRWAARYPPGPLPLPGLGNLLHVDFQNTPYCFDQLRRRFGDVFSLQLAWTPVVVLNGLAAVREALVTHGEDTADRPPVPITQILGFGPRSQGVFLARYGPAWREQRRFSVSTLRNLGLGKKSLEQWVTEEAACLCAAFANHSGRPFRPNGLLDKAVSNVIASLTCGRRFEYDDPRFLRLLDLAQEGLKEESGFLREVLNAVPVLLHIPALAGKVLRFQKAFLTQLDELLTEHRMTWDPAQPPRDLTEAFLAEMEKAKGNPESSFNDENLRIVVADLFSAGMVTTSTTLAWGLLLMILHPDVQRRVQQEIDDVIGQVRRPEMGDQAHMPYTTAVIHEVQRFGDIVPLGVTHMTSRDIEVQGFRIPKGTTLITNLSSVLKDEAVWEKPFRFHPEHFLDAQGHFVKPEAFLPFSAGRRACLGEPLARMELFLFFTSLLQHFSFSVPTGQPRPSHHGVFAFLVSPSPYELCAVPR
Chain of Cytochrome P450 2C9 (Homo sapiens) (P11712 whole entry, looked up): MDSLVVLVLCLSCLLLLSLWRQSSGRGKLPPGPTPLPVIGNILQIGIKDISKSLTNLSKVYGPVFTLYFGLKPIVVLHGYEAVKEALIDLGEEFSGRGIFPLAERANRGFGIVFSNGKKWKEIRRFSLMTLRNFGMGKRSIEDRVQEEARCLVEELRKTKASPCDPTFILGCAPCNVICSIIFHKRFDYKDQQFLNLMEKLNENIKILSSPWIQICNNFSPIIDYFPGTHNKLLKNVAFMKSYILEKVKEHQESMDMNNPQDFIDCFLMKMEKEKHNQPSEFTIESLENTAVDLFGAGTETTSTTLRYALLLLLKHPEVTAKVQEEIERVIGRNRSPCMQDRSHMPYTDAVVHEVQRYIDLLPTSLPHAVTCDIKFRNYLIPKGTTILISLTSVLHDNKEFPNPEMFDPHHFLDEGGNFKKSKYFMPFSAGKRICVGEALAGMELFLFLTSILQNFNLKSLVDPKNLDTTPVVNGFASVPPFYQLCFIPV
Chain of Cytochrome P450 1A2 (Homo sapiens) (P05177 whole entry, looked up): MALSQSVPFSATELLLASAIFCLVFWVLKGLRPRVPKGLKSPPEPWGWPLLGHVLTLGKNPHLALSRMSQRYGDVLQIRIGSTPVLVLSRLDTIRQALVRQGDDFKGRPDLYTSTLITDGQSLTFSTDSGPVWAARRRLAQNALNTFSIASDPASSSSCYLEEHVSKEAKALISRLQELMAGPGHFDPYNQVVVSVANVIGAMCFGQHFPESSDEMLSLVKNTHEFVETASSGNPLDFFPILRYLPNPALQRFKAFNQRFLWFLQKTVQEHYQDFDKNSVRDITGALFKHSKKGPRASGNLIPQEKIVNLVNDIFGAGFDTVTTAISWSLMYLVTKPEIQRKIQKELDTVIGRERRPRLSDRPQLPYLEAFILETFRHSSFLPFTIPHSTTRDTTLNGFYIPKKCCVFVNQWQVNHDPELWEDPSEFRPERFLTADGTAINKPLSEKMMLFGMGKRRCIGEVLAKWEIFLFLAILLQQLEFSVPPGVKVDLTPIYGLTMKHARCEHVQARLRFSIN
Chain of 3',5'-cyclic-AMP phosphodiesterase 4B (Homo sapiens) (Q07343 whole entry, looked up): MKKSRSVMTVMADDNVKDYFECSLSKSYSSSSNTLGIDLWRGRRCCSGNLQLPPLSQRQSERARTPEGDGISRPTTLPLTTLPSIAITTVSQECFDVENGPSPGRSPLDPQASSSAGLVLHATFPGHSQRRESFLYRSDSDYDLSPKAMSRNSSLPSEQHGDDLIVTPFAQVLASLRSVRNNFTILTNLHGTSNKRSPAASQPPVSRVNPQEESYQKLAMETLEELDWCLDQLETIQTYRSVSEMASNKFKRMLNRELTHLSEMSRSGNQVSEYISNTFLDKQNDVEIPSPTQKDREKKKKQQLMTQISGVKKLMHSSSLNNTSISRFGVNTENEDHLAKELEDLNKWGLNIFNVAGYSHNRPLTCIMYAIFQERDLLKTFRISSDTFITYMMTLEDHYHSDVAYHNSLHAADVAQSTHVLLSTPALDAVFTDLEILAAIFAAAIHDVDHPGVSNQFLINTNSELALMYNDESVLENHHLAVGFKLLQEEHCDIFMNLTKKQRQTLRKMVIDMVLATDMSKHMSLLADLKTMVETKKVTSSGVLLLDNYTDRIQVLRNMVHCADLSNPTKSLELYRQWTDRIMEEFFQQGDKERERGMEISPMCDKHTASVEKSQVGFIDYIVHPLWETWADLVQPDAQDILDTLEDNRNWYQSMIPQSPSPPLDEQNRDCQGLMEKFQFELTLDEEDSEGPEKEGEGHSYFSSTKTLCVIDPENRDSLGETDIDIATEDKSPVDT
Chain of DNA dC->dU-editing enzyme APOBEC-3G (Homo sapiens) (Q9HC16 whole entry, looked up): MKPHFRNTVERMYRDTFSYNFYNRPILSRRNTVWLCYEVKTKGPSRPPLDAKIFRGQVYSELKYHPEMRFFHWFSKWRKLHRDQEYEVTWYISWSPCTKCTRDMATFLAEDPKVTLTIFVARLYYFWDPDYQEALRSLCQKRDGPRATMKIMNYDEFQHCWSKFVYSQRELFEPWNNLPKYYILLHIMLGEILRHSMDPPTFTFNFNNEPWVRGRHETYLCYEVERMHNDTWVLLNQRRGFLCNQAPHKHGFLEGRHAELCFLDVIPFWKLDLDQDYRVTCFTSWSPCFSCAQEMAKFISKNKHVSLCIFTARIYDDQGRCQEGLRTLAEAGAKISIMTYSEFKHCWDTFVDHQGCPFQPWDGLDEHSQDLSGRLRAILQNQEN

Consider `COC(=O)[C@@]1(Cc2ccc(F)cc2)[C@H]2c3cc(C(=O)N(C)C)[nH]c3C[C@H]2CN1C(=O)c1ccccc1`, for which the Potency was 20 µM (active) in assay [1] and 0.631 µM (active) in [4]. Further, the outcome in [2] and in assay [3] was inactive.

For `CN1C[C@H](CO)C=C2c3cccc4[nH]cc(c34)C[C@H]21`, the Potency in assay [1] was 1 µM (active); in assay [5], above 46 µM; in [6] it was 0.0251 µM (active). Further, the outcome in assay [2] and in [3] was inactive.

For the compound `C[C@@H]1CCC/C=C\[C@H]2C[C@H](O)C[C@@H]2[C@H](O)/C=C\C(=O)O1`, the Potency result in assay [1], in assay [7], in [6] and in assay [8] was “inactive” in each case. The Potency in assay [5] is above 46 µM. The outcome in assay [2] and in [3] was inactive.

For the compound `CCCCCC[C@H]1C(=O)O[C@@H](C)[C@H](NC(=O)c2cccc(NC=O)c2O)C(=O)O[C@@H](C)[C@@H]1OC(=O)CC(C)C`, the Potency result in [1], in assay [6] and in [8] was “inactive” throughout. Also, the result in assay [2] was inactive.

On to `C=C[C@@H]1CN2CC[C@H]1C[C@H]2[C@@H](O)c1ccnc2ccccc12`, for which the Potency entry in [1], in assay [7] and in assay [8] was “inactive” each time. Moreover, the Potency in [9] is above 46 µM; in [6], 0.1 µM (active). Besides, the result in assay [2] was inactive.

Turning to `O=C(O)[C@@H]1C[C@H]1[C@@H](NP(=O)(c1ccccc1)c1ccccc1)c1ccccc1`, in assay [1], the Potency result is “inactive”. The compound was called inactive in assay [2] and in [3].

With `CCCc1cc2c(n1Cc1ccc(C)cc1)C(C)C1CN(C(=O)c3ccccc3)C(C)(C(=O)OC)C21` (stereo not drawn), the Potency is 7.94 µM (active) in assay [1] and 3.16 µM (active) in assay [4]. Besides, the result in [2] was inactive. For the same compound, the Potency entry in assay [10] is “inactive”.

`O=c1cccc2n1C[C@@H]1C[C@H]2CN2CCCC[C@H]12`: the Potency in assay [1] is 1.26 µM (active); in assay [5], above 46 µM. For the same compound, the compound was classed as inactive in [2] and in assay [3]. Further, in [7], the Potency entry was “inactive”.

Take `C=C[C@@H]1CN2CC[C@@H]1C[C@H]2[C@H](O)c1ccnc2ccccc12`: the Potency result in assay [1], in [7] and in assay [8] was “inactive” each time. The figures for the Potency in assay [5] and in [6] were above 46 µM and 3.98 µM (active), respectively. Also, the call in assay [2] and in assay [3] was inactive.

Regarding `CN(CCc1ccc(Cl)c(Cl)c1)[C@H]1CCCC[C@H]1N1CCCC1`, the results for the Potency in assay [1], in [5] and in assay [6] were 31.6 µM (active), above 46 µM and 0.0063 µM (active), respectively. The result in assay [2] and in assay [12] was inactive. In addition, the Potency result in [10] and in [11] was “inactive” each time.

`c1cc2cc(c1)C[n+]1ccc(c3ccccc31)NCc1ccc(cc1)CNc1cc[n+](c3ccccc13)C2`: in assay [1], the Potency entry was “inactive”. Further, the Potency in [9] was above 46 µM; in assay [7], 2.51 µM (active). For the same compound, the compound was called inactive in [3] and in assay [12].

`COc1ccc2c(c1O)-c1c(OC)c(OC)cc3c1[C@@H](C2)N(C)CC3`: the Potency in [1] was 15.8 µM (active); in assay [9] it was above 46 µM. Moreover, the Potency result in assay [7], in assay [4], in assay [8] and in assay [13] was “inactive” each time. Besides, the result in assay [14] was inactive.

Take `C[C@@]12CC[C@H](O)C[C@@H]1CC[C@H]1[C@H]2C[C@@H](O)[C@]2(C)[C@@H](C3=CC(=O)OC3)CC[C@@]12O`: the Potency result in [1], in assay [7], in [6] and in [8] was “inactive” in each case. In addition, the Potency in assay [9] and in assay [5] was above 46 µM each time. Besides, the call in assay [2] was inactive.

For `CC(C)C[C@H]1C(=O)N2CCC[C@@H]2[C@]2(O)O[C@](NC(=O)[C@H]3C=C4c5cccc6[nH]cc(c56)C[C@H]4N(C)C3)(C(C)C)C(=O)N12`, the Potency in assay [1] is 31.6 µM (active); in [9] it was above 46 µM; in assay [5], above 46 µM. Besides, in [3], the compound was classed as inactive. Further, in [6], the Potency entry is “inactive”.

On to `CC(C)(C)[C@@]1(O)C[C@@H]2OC(=O)C[C@@]23C(=O)O[C@H]2OC(=O)[C@@H](O)[C@]231`, for which the Potency entry in assay [1], in assay [7], in assay [6] and in assay [8] was “inactive” in each case. The Potency in assay [9] was above 46 µM. Further, the outcome in [2] and in assay [3] was inactive.

For the compound `COc1cc2c(cc1OC)[C@]13CCN4CC5=CCO[C@@H]6CC(=O)N2[C@@H]1[C@H]6[C@@H]5C[C@H]43`, the Potency result in [1], in assay [7], in assay [6] and in assay [8] was “inactive” each time. The call in assay [2] was inactive.
